Data: PubChem BioAssay

target: Tumor necrosis factor receptor superfamily member 10B (Homo sapiens) (UniProt O14763); assay: viability loss of caspase-8 NB7 cells with TRAIL – with/without TRAIL, luminescence panel, confirmation (AID 651596); conditions: NB7 neuroblastoma + caspase-8, TRAIL sensitization, NB7 Caspase-8, with TRAIL, mean of runs, at 10 µM, stronger effect = higher value
Sequence (O14763 whole entry, looked up): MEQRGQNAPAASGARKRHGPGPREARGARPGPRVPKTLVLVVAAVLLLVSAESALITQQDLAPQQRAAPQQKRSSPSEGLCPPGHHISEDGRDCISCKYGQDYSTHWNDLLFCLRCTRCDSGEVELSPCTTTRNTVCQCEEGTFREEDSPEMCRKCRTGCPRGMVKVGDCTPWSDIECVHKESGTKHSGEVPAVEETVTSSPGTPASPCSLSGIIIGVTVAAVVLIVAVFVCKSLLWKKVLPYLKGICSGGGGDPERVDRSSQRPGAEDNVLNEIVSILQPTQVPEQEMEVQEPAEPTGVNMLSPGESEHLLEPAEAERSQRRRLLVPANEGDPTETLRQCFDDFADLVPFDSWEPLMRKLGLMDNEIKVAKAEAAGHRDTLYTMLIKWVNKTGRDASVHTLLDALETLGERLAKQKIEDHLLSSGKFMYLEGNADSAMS

Row | SMILES | activity [%]
1 | Cc1c(C(=O)Nc2cccc([N+](=O)[O-])c2)csc1-c1ccccc1 | 56.5
2 | COc1ccc(S(=O)(=O)N2CCC(C(=O)NCCC3=CCCCC3)CC2)cc1C | 13.8
3 | CC(=O)c1cccc(NC(=O)CSc2ccc(-c3ccc4c(c3)OCO4)nn2)c1 | 52.1
4 | NC1=NC[C@H](CC2CCCCC2)N1CCc1cc(C(F)(F)F)cc(C(F)(F)F)c1 | 40.9
5 | CCCCc1ccc(NC(=O)c2ccc(N(C)S(C)(=O)=O)cc2)cc1 | 25.8
6 | CCc1ccc(-n2nc3cc(C)c(N)cc3n2)cc1 | 64.4
7 | Cc1ccc2nc(-c3ccc(NC(=O)COC(=O)c4ccc([N+](=O)[O-])o4)cc3)sc2c1 | 70.1
8 | O=C(Nc1ccc(N2CCN(C(=O)c3ccccc3)CC2)cc1)c1ccc([N+](=O)[O-])o1 | 89
9 | CN(C)CCCN(C(=O)c1ccc(S(=O)(=O)N(C)C2CCCCC2)cc1)c1nc2ccc(Br)cc2s1 | 46.2
10 | Cc1ccsc1/C=N/NC(=O)c1ccc2c(c1)OCCO2 | 75.9
11 | COc1ccccc1-c1nnc(-c2ccc(C)cc2)o1 | 46.6
12 | Cc1cc(C)c(C#N)c(SCc2nc3ccccc3c(=O)[nH]2)n1 | 82.8
13 | CNc1nnc(-c2ccc(N(C)C)cc2)s1 | 73.4
14 | O=C(NO)c1cc(OCC(F)(F)F)ccc1OCC(F)(F)F | 51.1
15 | Cc1ccc(-c2nnc(NC(=O)c3ccco3)s2)cc1 | 58.6
16 | CC(=O)Nc1nc2ccccc2n1CCOc1ccccc1 | 45.6
17 | CCN1CCN(Cc2ccc(NC(=O)c3cc(NC(=O)c4cncc(-c5ccc(C#N)cc5)c4)cc(OC)c3)cc2C(F)(F)F)CC1 | 58
